According to PMC4336329 (PLoS ONE, 2015):
Out of some 310,000 compounds screened, about 14,000 (4.5%) showed an effect of 50% or more. The effect is printed as a negative number. The entries come from a sample that favours strong results as a whole.

biological target: human ether-à-go-go-related gene (hERG) potassium channel (human, UniProt Q12809); test: primary screen, population patch clamp on CHO cells stably expressing hERG; higher = less effect of the substance
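Further: peak tail current of the secondary pulse compared with the same well before compound.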

Chain of human ether-à-go-go-related gene (hERG) potassium channel (Q12809 whole entry, looked up): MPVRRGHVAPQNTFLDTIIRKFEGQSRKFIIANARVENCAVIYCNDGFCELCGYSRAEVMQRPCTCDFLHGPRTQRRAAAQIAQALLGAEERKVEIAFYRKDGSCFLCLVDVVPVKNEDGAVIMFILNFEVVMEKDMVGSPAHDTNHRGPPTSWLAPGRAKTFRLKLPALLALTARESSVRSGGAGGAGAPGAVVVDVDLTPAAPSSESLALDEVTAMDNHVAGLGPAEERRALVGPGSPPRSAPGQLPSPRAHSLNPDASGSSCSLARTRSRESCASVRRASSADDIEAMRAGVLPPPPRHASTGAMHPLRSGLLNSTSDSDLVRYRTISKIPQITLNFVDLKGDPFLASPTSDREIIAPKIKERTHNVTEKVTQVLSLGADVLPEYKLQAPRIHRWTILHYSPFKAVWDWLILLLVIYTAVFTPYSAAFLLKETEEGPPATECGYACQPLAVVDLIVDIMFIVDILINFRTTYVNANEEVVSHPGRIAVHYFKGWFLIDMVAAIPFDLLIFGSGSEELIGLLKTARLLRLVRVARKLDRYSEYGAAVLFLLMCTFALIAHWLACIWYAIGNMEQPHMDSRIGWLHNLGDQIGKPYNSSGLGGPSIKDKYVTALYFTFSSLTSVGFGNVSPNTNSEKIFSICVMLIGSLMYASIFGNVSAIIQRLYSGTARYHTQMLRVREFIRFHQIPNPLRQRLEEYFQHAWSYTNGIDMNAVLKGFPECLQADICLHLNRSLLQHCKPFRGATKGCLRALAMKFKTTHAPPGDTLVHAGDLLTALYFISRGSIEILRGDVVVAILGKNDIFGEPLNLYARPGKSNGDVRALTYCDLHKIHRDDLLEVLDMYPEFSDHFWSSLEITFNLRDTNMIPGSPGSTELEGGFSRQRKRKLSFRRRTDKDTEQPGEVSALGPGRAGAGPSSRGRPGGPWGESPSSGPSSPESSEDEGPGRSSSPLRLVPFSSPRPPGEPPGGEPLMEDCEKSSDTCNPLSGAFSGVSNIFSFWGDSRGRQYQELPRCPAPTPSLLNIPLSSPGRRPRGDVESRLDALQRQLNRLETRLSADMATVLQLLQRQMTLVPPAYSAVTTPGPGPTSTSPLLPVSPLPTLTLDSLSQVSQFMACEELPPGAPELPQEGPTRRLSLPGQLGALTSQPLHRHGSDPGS

SMILES	hERG current change (%, negative = inhibition) at 10uM
Fc1ccc(-c2nnc3ccc(N4CCCC4)nn23)cc1	5.51%
CCC(=O)N1CCc2cc(S(=O)(=O)N3CCCCCC3)ccc21	12.6%
CCOc1ccc(NC(=O)C(=O)NCCN2CCN(C(=O)c3ccc(C)cc3)CC2)cc1	-75.2%
CCN(CC(=O)NCc1ccc(Cl)cc1)C(=O)/C=C/c1ccccc1	-46%
Clc1c(-c2nnc3n2CCCCC3)sc2ccccc12	-13.9%
O=C(c1cccs1)N1CCC(c2ccccc2)C1 (stereo not drawn)	-1.16%
CCC1Oc2ccc(C)cc2N(CC(=O)N2CCOCC2)C1=O (stereo not drawn)	4.58%
O=C(CN(c1cccc(C(F)(F)F)c1)S(=O)(=O)c1ccccc1)N1CCOCC1	-30.5%
CCCCn1c2ccc(C)cc2c2nnc(SCCN3CCCCC3)nc21	-74.3%
Cc1cccc(CN2CCN(Cc3nc4c(s3)CCCC4)CC2CCO)n1 (stereo not drawn)	-28.6%
Brc1ccc(CN2CCN(Cc3c[nH]c4ccccc34)CC2)cc1.O=C(O)C(=O)O	-63.8%
C=CCn1c(SCC(=O)N2CCCCCC2)nc2ccccc2c1=O	-59.2%
CC(C)CC(NS(=O)(=O)OCC(Cl)(Cl)Cl)c1ccccc1 (stereo not drawn)	1.57%
Nc1c(C(=O)CSc2nccn2-c2ccc(Cl)cc2)c(=O)[nH]c(=O)n1C1CC1	17.5%
Cn1c(=O)cc(SCC(=O)N2CCC3(CC2)OCCO3)c2ccccc21	-1.64%
Cc1ccc(CN2CCN(/N=C/c3cccnc3)CC2)c(C)c1	-47.5%
CC(NC(=O)/C=C/c1ccco1)c1nc2ccccc2n1Cc1ccccc1F (stereo not drawn)	0.704%
COc1cc(C(=O)OCc2ccc([N+](=O)[O-])cc2)cc(OC)c1OC	2.74%
Cc1cc(F)ccc1NC(=S)NC1CCCC1	17.9%
CC(C)(C)c1ccc(OCC(O)CN2CCN(c3ccccn3)CC2)cc1.Cl (stereo not drawn)	-16%
Cc1nnc(SCC(=O)N/N=C/c2ccc(-c3ccc(C)c(Cl)c3)o2)s1	-1.51%
CC(=O)Nc1ccc(N2CCCC2)cc1	6.33%
CN1CCC(NC(=O)Nc2cccc(C(F)(F)F)c2)CC1	-0.705%

SMILES	hERG current change (%, negative = inhibition) at 10uM
O=C(NC1CC(=O)N(c2ccc3c(c2)OCCO3)C1)N1CCCCC1 (stereo not drawn)	12.4%
Cn1c(=O)n(CC(N)=O)c(=O)c2c1nc1n2CCCN1Cc1ccccc1	14.8%
CCOC(=O)CSc1nnc(NC(=O)c2cc([N+](=O)[O-])cc([N+](=O)[O-])c2)s1	-8.83%
COc1cccc(C2=CC(c3ccc(C)cc3)n3ncnc3N2)c1 (stereo not drawn)	-52.4%
O=C(CSc1ncccn1)NNC(=O)c1ccccc1	-4.48%
COc1ccccc1CN1CCN(C(=O)COc2ccc3ccccc3c2)CC1	-36%
CCN(CC)CCN(C(=O)c1ccccc1OC)c1nc2ccc(F)cc2s1.Cl	-68.3%
COCC(=O)N1CCC(Oc2ccc(C(=O)N(C)CCCC3CCCC3)cc2)CC1	-26.9%
COc1ccc(Cn2nnnc2CN2CCN(c3ccc(OC)cc3)CC2)cc1	-3.66%
O=C(Nc1ccc(Oc2cccnc2)cc1)C1CCN(Cc2cccc(Cl)c2)CC1	-52.8%
O=C(O)CCc1nc2cc(Cl)ccc2n(Cc2ccccc2)c1=O	22.2%
CCN1CCN(CC(=O)Nc2nc3ccccc3s2)CC1.O=CO	-22.7%
Cn1cnnc1SCC(=O)NN(c1ccccc1)c1ccccc1	28.6%
CN(C)C(=O)c1cn(-c2ccccc2)nc1-c1cc2ccccc2o1	-10.3%
COC(=O)c1ccccc1NC(=O)Nc1ccc(Cl)cn1	-3.82%
COc1ccc2c(c1)[nH]c1c(=O)n(/N=C/c3ccc(OC)c(CN4CCCCC4)c3)cnc12	-64.3%
CC(=O)Nc1ccc(NC(=O)COc2ccc3c(c2)CCC3)cc1	24.5%
COc1cc(/C=N\NC(=O)c2ccc(Cn3cc(Br)c([N+](=O)[O-])n3)o2)cc(OC)c1O	-11.9%
O=C(NCc1ccccn1)C1CC(c2ccccc2Cl)=NO1 (stereo not drawn)	14.1%
O=C(Nc1ccc(F)cc1)N1CCN(c2ccc3nnc(-c4ccc(F)cc4)n3n2)CC1	-73.5%
Cc1cc(N2CCN(c3nc4ccccc4s3)CC2)n2ncnc2n1	-77.6%
NC(=O)c1cc(S(=O)(=O)Nc2ccccc2)cs1	1.39%
